Screens: PubChem BioAssay, National Center for Advancing Translational Sciences (NCATS)
ALOX12 inh: ALOX12 (human) lipoxygenase inhibition; actives 1.1% (n = 580,000); purified 12hLO, xylenol orange hydroperoxide absorbance; Potency, µM (highest dose often 108 µM), for the others: top-dose activity change, negative = inhibition, hits mostly inhibitors; note: potency is the fitted concentration of half-maximal effect; % is set by controls: 0 for no effect and ±100 for the full control effect
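Purified human 12hLO at 150 nM in 25 mM Hepes, 0.01% Triton X-100, pH 7.0, preincubated 15 min at room temperature with compound. Reaction started with 40 uM arachidonic acid, 30 min at room temperature. Hydroperoxide measured by Fe-xylenol orange, 573/405 nm absorbance ratio.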
POLI inh: DNA polymerase iota (human) inhibition | AID 588590 | Potency, µM (series often up to 115 µM), inactives show at the highest dose activity, negative = inhibition, usual class: inhibitors | Q9UNA4 | actives 1% (n = 390,000) | Pol iota fluorescent replication assay, 10 min; note: potency is the fitted concentration of half-maximal effect
Target sequence (Q9UNA4 whole entry, looked up): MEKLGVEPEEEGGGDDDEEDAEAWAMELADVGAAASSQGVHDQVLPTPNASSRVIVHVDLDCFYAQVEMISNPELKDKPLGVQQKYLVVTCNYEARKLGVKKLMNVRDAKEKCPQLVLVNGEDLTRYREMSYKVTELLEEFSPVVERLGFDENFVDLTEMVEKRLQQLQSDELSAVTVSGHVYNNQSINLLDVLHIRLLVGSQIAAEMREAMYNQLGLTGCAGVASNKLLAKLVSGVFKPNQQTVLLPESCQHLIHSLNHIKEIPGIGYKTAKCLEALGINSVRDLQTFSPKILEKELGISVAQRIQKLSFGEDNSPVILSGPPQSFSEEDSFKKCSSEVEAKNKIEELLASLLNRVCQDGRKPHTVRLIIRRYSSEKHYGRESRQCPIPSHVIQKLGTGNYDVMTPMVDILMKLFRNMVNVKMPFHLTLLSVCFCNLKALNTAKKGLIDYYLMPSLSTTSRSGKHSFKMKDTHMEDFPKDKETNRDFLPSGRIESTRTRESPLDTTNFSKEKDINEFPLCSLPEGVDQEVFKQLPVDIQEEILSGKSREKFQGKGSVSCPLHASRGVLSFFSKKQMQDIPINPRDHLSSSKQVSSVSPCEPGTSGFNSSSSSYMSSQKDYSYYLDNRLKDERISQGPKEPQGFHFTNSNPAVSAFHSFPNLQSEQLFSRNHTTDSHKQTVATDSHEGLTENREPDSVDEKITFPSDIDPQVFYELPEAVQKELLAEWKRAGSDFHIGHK
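Fluorescent replication assay read twice, at 0 min and 10 min after adding 50 nM (final) substrate. Enzyme (10 nM) and compounds were first incubated 15 min at room temperature; enzyme-free buffer wells were negative controls.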
POLH inh: blocks human DNA polymerase eta activity. Potency, µM (series often up to 114 µM), for the others: at the highest dose activity change, negative = inhibition, actives largely listed as inhibitors. actives 1.2% (n = 390,000). recombinant Pol eta, fluorescent DNA replication assay. Q9Y253; note: potency is the fitted concentration of half-maximal effect; % is set by controls: 0 for no effect and ±100 for the full control effect
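Fluorescent replication assay: 50 nM final substrate added after a 15 min room-temperature compound preincubation with 10 nM enzyme. Signal taken at 0 min and again at 10 min.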
PI5P4Ka inh: inhibitors of human PI5P4K alpha; actives 1.2% (n = 330,000); AID 652105; P48426; max response, %; PI5P4Kalpha enzyme, ADP-Glo luminescence, 60 min; stronger effect = lower value; active = max response of -50% or lower; inconclusive = between -30% and -50%; inactive = -30% or higher; note: value at the top dose of about 77 µM; % is set by controls: 0 for no effect and ±100 for the full control effect
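ADP-Glo luminescence end-point read after a 60 min room-temperature kinase reaction of PI5P4Kalpha plus substrate, initiated with ATP at 5 microM final. Buffer: 0.038 M HEPES pH 7.4, EGTA, 0.1% CHAPS, 5% DMSO.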
Pol beta inh: DNA polymerase beta (human) inhibition; P06746; Pol beta primer extension/strand displacement, fluorescence kinetic; Potency, µM (titrated, usually from 114 µM), for the others: at the highest dose activity change, negative = inhibition, hits mostly inhibitors; actives 1.3% (n = 340,000); AID 485314; note: potency is the fitted concentration of half-maximal effect; % is set by controls: 0 for no effect and ±100 for the full control effect
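Homogeneous kinetic assay of primer extension and strand displacement by 10 nM Pol beta, preincubated 15 min at room temperature with compound before 50 nM substrate (final) was added. Read at 0 and 10 min; four-parameter Hill fit.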
POLK inh: inhibitors of human DNA polymerase kappa; Q9UBT6; actives 0.53% (n = 400,000); Potency, µM (series often up to 107 µM), without a hit: top-dose activity, negative = inhibition, most hits filed as inhibitors; purified Pol kappa, fluorescent DNA synthesis assay, 10 min; note: potency is the fitted concentration of half-maximal effect; % is set by controls: 0 for no effect and ±100 for the full control effect
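Fluorescent qHTS in 1536-well format: enzyme (10 nM) and compound sat 15 min at room temperature before 50 nM substrate (final) was added. Signal taken at 0 and 10 min; no-enzyme buffer wells were negative controls.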
* hit, by the source's call; ? = inconclusive; · = no result shown; ! = not active in a repeat; [ ] = dose if it differs, or a comment. A selection: hits, their analogues and other compounds. The true share with any hit is near 2.9%. Unless noted, calls come from the whole dose curve; as a rule, active = well fitted inhibition curve with a large enough effect; inconclusive = small, poorly fitted or top-dose-only effect, or another doubt; inactive = no such curve, though single readings can be large or run the other way.

SMILES	ALOX12 inh	POLI inh	POLH inh	PI5P4Ka inh	Pol beta inh	POLK inh
CC1CN(Cc2ccccc2)c2ccccc2NC1=S (centres undefined)	35µM*	14%	-22%	-5	-7%	-16%
C/C(=N\NC(=S)Nc1cc(S(=O)(=O)N2CCOCC2)ccc1Cl)c1ccc(N2CCOCC2)cc1	-21%	-9%	5%	-14	-3%	-6%
Nc1ccc(C(=O)Nc2ccc(OC(F)(F)C(F)F)c(NC(=O)c3ccc(N)cc3)c2)cc1	-4%	-7%	?	-2	5%[57.1 µM]	-15%
COc1ccc(-c2cc(C(=O)NCC(F)(F)F)c3c(C4CCNC4)nn(C)c3n2)cc1 (centres undefined)	3%[6.33 µM]	·	·	·	·	·
COc1ccc(-c2nc(NC(=O)c3cc(OC)c(OC)c(OC)c3)sc2C)cc1	45µM*	·	·	·	·	·
N#CC1=C(N)OC2=C(C(=O)CC(c3ccccc3)C2)C1c1ccc2c(c1)OCO2 (centres undefined)	-20%	-23%	-24%	-10	2%	-7%
O=C(CSc1nc(-c2ccc(F)cc2)cs1)NC(=O)NCc1ccco1	5%	50µM*	?	·	?	-41%
O=C1C(O)=C(O)C(=O)C(O)=C1O	·	·	·	·	·	8.9µM*
O=C(Nc1ccccc1)c1ccccc1O	-19%	-9%	-11%	·	0%	-7%
c1ccc(-c2nnc(CSc3nnc(C4COc5ccccc5O4)o3)o2)cc1 (centres undefined)	2%	·	·	·	·	·
CC(=O)Nc1ccc2nc(SCc3ccc(Cl)cc3)sc2c1	20µM*	·	·	·	·	·
COc1cc(CNC(=O)c2ccc3c(c2)c(C)c(C)n3Cc2cccc(C)c2)cc(OC)c1OC	-17%	11%	-19%	·	-2%	-20%
CO[C@@]1(NC(=O)Cc2cccs2)C(=O)N2C(C(=O)O)=C(COC(N)=O)CS[C@@H]21	1%	?	?	-2	13µM*	?
O=C(Cc1cccc(Cl)c1)N1CCCC(c2nn(-c3cccc(Cl)c3)c(=O)[nH]2)C1 (centres undefined)	16µM*	·	·	·	·	·
CCC1NC(=S)N(C2CCCCC2)C1=O (centres undefined)	-13%	5%	-2%	·	50%	-1%
Cc1ccc(CN(C(=O)CCc2cccs2)C2CC2)cc1	0%	·	·	·	·	·
CC(C)(C)NC(=O)COC(=O)c1cc(-c2ccccc2)nc2c1cnn2Cc1cccc(F)c1	-17%	·	·	·	·	·
c1ccc2nc(-c3cc4ccccc4s3)ccc2c1	·	5%	·	·	·	-3%
CCCCCCCC/C=C\CCCCCCCC(=O)NCCc1ccc(O)c(O)c1	5.6µM*!	?	?	0	?	?
COc1ccc(/C=C2\SC(=S)N(CCC(=O)N3CCCCC3CCO)C2=O)cc1 (centres undefined)	-15%	28µM*	?	-6	?	?
CCOc1nc2ccccc2nc1N1CCC(C(=O)Nc2ccc(C(N)=O)cc2)CC1	-29%	·	·	·	·	·
Cc1c(C(=O)OCC(=O)NCc2ccco2)cccc1[N+](=O)[O-]	?	56µM*	25µM*	?	·	-30%
CN(C)C(CN=C1NS(=O)(=O)c2ccccc21)c1ccco1 (centres undefined)	29%	79µM*	-20%	0	?	-31%
CC(=O)c1cccc(-n2c(CCC(=O)O)ccc2-c2cccs2)c1	?	50µM*	?	·	?	-34%
CCCOc1ccc(/C=C2/C(=O)ON=C2C)cc1OCC	?	50%	-18%	0	2%	-2%
SMILES	ALOX12 inh	POLI inh	POLH inh	PI5P4Ka inh	Pol beta inh	POLK inh
Cc1nnc2ccc(SCC(=O)Nc3ccc(Cl)cc3)nn12	2%	·	·	·	·	·
O=[N+]([O-])c1c(NCc2ccco2)ccc2nonc12	?	63%	-19%	0	3.2µM*	1%
CSc1ccc(N/C=C/C(=O)c2cc(C)ccc2C)cc1	-8%	·	·	·	·	·
COc1ccccc1CN(Cc1cc2cc3c(cc2[nH]c1=O)OCCO3)Cc1nnnn1Cc1ccco1	-18%	?	32µM*	·	14µM*	?
COc1ccc(N(C(=O)Cc2cccs2)C2C=CS(=O)(=O)C2)cc1 (centres undefined)	?	?	?	?	16µM*	-32%
Cc1cccc2nc(-c3ccc(O)cc3)c(Nc3ccccc3)n12	-8%	·	·	·	·	·
O=C1NC[C@@H](CCCCN2C[C@H](Cc3ccc(O)cc3)N(CC3CCCCC3)C(=O)C2=O)N(CC2CCCCC2)C1=O	22µM*	·	·	-3	·	·
CCOc1ccc(N)c(SSc2cc(OCC)ccc2N)c1	?	?	-7%	?	9%	-4%
O=C1CCSc2c1cccc2C(=O)Nc1ccc(F)cc1Cl	-8%	·	·	·	·	·
O=C(O)CCc1ccc(-c2ccc(Br)cc2)o1	45µM*	40µM*	-3%	·	28%	?
CCc1ccccc1N(CC(=O)NCc1ccco1)C(=O)c1snc(C(N)=O)c1N	59%	?	20µM*	-25	50µM*	-35%
COc1ccc(NC(=O)CCC(=O)c2cccs2)cc1Cl	99%	14%	-13%	-1	19%	7%
COCCN1Cc2cccc(C(=O)Nc3ccc(C)c(C)c3)c2C1=O	0%	5%	-4%	-6	3%	-5%
O=C1C2C3C=CC(C3)C2C(=O)N1c1ncn[nH]1 (centres undefined)	-23%	?	?	·	40µM*	-12%
CCC(C(=O)Nc1ccc2c(c1)OCO2)n1nc(-c2cc(C)ccc2C)ccc1=O (centres undefined)	0%	·	·	·	·	·
O=S(=O)(O)c1cc(I)c(O)c2ncccc12	?	·	·	·	·	-6%[19.4 µM]
COC(=O)c1cccc(N2CCCC2=O)c1	1%	11%	3%	0	-24%	3%
O=c1c2cc(N3CCOCC3)ccc2[nH]c(=S)n1Cc1cccc(Cl)c1	0%	-6%	-7%	·	8%	6%
O=C(Nc1ccc([N+](=O)[O-])cc1)Nc1cnccn1	-7%	11%	-9%	2	40µM*	-7%
COCC(=O)Nc1nc2ccccc2s1	-24%	13%	3%	0	-3%	2%
CCC(C)[C@H](NC(=O)C1CCC(CNC(=O)[C@@H]2CCCN2C(=O)OC(C)(C)C)CC1)C(=O)O (some centres undefined)	20%	-1%	7%	0	0.22µM*	2%
O=S(=O)(Nc1cc(Sc2ncn[nH]2)c(O)c2ccccc12)c1ccccc1	?	1.1µM*	22µM*	-90*	?	-19%
